Compound activity (PubChem BioAssay)
Rows were chosen to be rich in hits. Some 7.5% of all compounds tested hit in one or more screens of this group.
Rab9 promoter act: Rab9 promoter activation; Huh7 Rab9 promoter-luciferase reporter, luminescence, 24 h; Potency, µM (top dose mostly 9.22 µM), inactives show at the highest dose activation, negative = inhibition, actives largely listed as activators; 2.8% of 320,000 active; AID 485297; note: % of control where 0% means no effect; nearly all actives have a fitted effect of over 60% in size
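Measured in stably transfected Huh7 cells bearing a Rab9 promoter–luciferase construct: 24 h compound treatment at 37 °C, followed by luminescence detection.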
FLuc counter: inhibits or activates purified firefly luciferase, miR-21 counter-screen; purified FLuc, Km substrates, luminescence inhibition; Potency, µM (doses to about 57.5 µM), inactives show top-dose activity change, negative = inhibition, actives largely listed as inhibitors; 6.9% of 360,000 active; AID 588342;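 note: plate controls were vehicle for no effect and reference inhibitor for full effect; nearly all actives have a fitted effect of over 55% in size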
Target sequence (P08659 whole entry, looked up): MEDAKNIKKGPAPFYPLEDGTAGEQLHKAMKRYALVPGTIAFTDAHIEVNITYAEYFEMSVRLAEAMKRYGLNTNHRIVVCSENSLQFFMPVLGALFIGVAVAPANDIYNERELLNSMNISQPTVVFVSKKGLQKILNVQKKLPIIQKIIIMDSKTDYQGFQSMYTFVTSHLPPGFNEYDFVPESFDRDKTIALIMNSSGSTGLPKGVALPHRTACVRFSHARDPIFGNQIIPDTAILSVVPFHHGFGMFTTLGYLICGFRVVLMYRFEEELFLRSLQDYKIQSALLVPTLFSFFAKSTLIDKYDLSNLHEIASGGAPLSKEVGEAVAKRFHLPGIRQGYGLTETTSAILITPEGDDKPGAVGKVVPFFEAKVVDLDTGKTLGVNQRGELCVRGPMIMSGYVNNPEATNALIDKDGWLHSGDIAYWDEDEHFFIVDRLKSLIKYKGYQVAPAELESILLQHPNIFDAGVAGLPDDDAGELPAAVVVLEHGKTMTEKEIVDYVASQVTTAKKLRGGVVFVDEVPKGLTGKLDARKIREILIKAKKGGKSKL
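Purified P. pyralis luciferase (10nM final) with 10uM D-luciferin and 10uM ATP (Km levels) in 50mM Tris acetate pH 7.5, 10mM Mg acetate, 0.01% Tween-20, 0.05% BSA; qHTS 6-point titration, ~60 µM downward; luminescence read.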
Luc counter: counter-screen: inhibitors of Kinase-Glo firefly luciferase; Q27757; Kinase-Glo luciferase, ATP luminescence, 8 min; Potency, µM (series often up to 38.3 µM), for inactives: at the top dose activity change, negative = inhibition, hits mostly inhibitors; 0.28% of 200,000 active; note: % is set by controls: 0 for no effect and ±100 for the full control effect; nearly all actives have a fitted effect of over 60% in size
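Compound is pinned into ATP-containing buffer (10 uM ATP, imidazole pH 7.2, 7 mM MgCl2). Kinase-Glo luciferase reagent is then added. Light output is recorded following an 8-min room-temperature incubation.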
SMN2 splice enh: increases expression of the SMN2 splice variant | 2.8% of 210,000 active | Potency, µM (doses to about 46.1 µM), for inactives: at the top dose activity change, positive = activation, usual class: activators | AID 1458 | HEK293 SMN2-luciferase splicing reporter, luminescence, 30-36 h; note: % of control where 0% means no effect; nearly all actives have a fitted effect of over 55% in size
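HEK293 cells carry an SMN2 minigene-luciferase reporter in which exon 7 inclusion puts luciferase in frame. Cells were seeded at 2000 cells/well, attached for 10-12 hours, then exposed to compounds for 30-36 hours at 37C before ONE-Glo luminescence.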
ELG1 genotox: induces genotoxicity in HEK293T cells with luciferase-tagged ELG1; HEK293T ELG1-luciferase reporter, luminescence, 16 h; AID 504466; 1.3% of 330,000 active; Potency, µM (doses to about 46 µM), without a hit: top-dose activity change, positive = activation, most hits filed as activators; note: % of control where 0% means no effect; nearly all actives have a fitted effect of over 60% in size
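ELG1-luciferase HEK293T cells, 2,000/well; compound pinned in; 16 hr, 37 °C, 5% CO2; ONE-Glo, 30 min RT; luminescence on CCD imager.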
NPC1 promoter act: NPC1 promoter activation; Huh7 NPC1 promoter luciferase reporter, 24 h; Potency, µM (titrated, usually from 9.22 µM), inactives show at the highest dose activation, most hits filed as activators; 2.4% of 320,000 active; AID 485313; note: % of control where 0% means no effect; nearly all actives have a fitted effect of over 60% in size
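Stably transfected Huh7 (NPC1 promoter→luciferase), 1500 cells/well in Opti-MEM + 10% FBS, 2 h settle, then compound 24 h at 37 °C. Luminescence after 10 min with Amplite reagent.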
* hit, by the source's call; ? = inconclusive; · = not tested or not shown; [ ] = dose if it differs, or a comment. Calls come from the whole dose curve; as a rule, active = well fitted curve in the direction sought with a large enough effect; inconclusive = small, poorly fitted or top-dose-only effect, or another doubt; inactive = no such curve, though single readings can be large; an effect the other way counts as inactive or inconclusive. Potency is the fitted concentration of half-maximal effect.

SMILES	Rab9 promoter act	FLuc counter	Luc counter	SMN2 splice enh	ELG1 genotox	NPC1 promoter act
O=C(NNC(=O)C1C2CCC(C2)C1C(=O)O)c1ccc(Br)o1 (stereo not drawn)	-4%	-6%	0%	4%	0%	-2%
COc1cc2c(cc1OC)C(COc1ccccc1OC)N(C(=O)c1ccc(S(=O)(=O)N3CCCC3)cc1)CC2 (stereo not drawn)	·	-1%	·	·	·	·
O=C(Nc1ccc(-c2nc3cccnc3s2)cc1)C1CCCO1 (stereo not drawn)	0.1µM*	0.6µM*	?	1.1µM*	?	0.13µM*
Cc1nc(-c2ccc(C(=O)Nc3cccc(F)c3)cc2)cs1	?	0.27µM*	·	·	?	0.089µM*
O=C(N=Nc1c(O)[nH]c2ccc(F)cc12)c1ccc(NS(=O)(=O)c2cccs2)cc1	7%	?	·	·	1%	4%
Cc1nn(CC(=O)c2ccccc2Cl)c(C)c1[N+](=O)[O-]	4µM*	11µM*	-15%	?	15µM*	?
Cc1ccc(Oc2ccc(OCC(=O)Nc3ccncc3)cc2)cc1	·	·	·	·	3%	·
c1ccc(-c2cc3n(c2)CCc2ccccc2-3)cc1	3.2µM*	4.8µM*	-1%	11µM*	-6%	3.5µM*
O=C(COC(=O)c1ccc(F)cc1F)NC(=O)Nc1ccc2c(c1)OCCO2	2%	-18%	·	·	10%	15%
COc1ccc2nc(-n3c(O)c(C4=c5ccccc5=NC4=O)[nH]c3=S)sc2c1	-5%	11µM*	-9%	-11%	-1%	-3%
Cc1ccc(NC(=O)c2noc3c2CCCCC3)cc1C	0.63µM*	1.1µM*	-7%	7.9µM*	?	0.4µM*
Cc1nnc(NC(=O)c2oc3ccccc3c2C)s1	4µM*	3µM*	·	·	18µM*	4.5µM*
CC(=O)Nc1ccccc1-c1nc2ccccc2n(Cc2cccc(Br)c2)c1=O	·	0%	·	·	·	·
Cc1cccc(-n2c3c(cc(-c4nc(-c5ccc(Cl)cc5)cs4)c2=O)C(=O)CC(C)(C)C3)c1	·	-6%	·	-5%	·	·
O=C1/C(=C/c2ccccc2)Nc2ccccc21	2%	4.3µM*	-8%	-24%	-1%	-3%
CCC(=O)NC(=S)Nc1ccc(-c2nc3ccccc3s2)cc1	1.6µM*	0.76µM*	-1%	5µM*	?	0.45µM*
Cc1[nH]c2ccccc2c1N=Nc1cccc(C(=O)O)c1	2.2µM*	11µM*	5%	13µM*	19%	3.2µM*
NC(N)=NC(=O)c1nc(Cl)c(N2CCCCCC2)nc1N	?	4.3µM*	-3%	8%	16µM*	?
CC(C)OCCCNC(=O)Cc1ccc(NC(=O)N2CCCCc3ccccc32)cc1	·	-11%	·	·	·	·
CCCCCCc1cc2cc(-c3cn4c(n3)sc3cc(OC)ccc34)c(=O)oc2cc1O	·	0%	·	·	·	·
Cc1ccc(OCC(=O)NNC(=S)NC(=O)C(C)(C)C)c(Br)c1	5%	27µM*	3%	-47%	4%	1%
COc1cc(-c2nc3cnccn3c2Nc2ccc(C)cc2)ccc1O	-3%	-9%	19%	18µM*	13µM*	1%
CCc1ccccc1NC(=O)Nc1ccsc1C(=O)OC	1%	?	·	·	3%	-5%
CCC(NC(=O)c1cc(COc2cc(C)c(Cl)c(C)c2)on1)c1ccncc1 (stereo not drawn)	-1%	3%	·	·	-6%	-6%
COc1ccc(OC)c(CNC(=O)c2ccc(N3Cc4ccccc4Oc4ncccc43)s2)c1	·	2%	·	·	·	·
SMILES	Rab9 promoter act	FLuc counter	Luc counter	SMN2 splice enh	ELG1 genotox	NPC1 promoter act
CCOc1ccc(C2c3c(oc4ccc(C)cc4c3=O)C(=O)N2CCCN2CCOCC2)cc1 (stereo not drawn)	·	3%	·	·	·	·
CCOC(=O)C1CCCN(C(=O)c2cn(CC)c3ccc(S(=O)(=O)N4CCCC4)cc3c2=O)C1 (stereo not drawn)	1%	3%	-7%	-1%	5%	2%
Cc1ccc2nc(-c3ccc(N4C(=O)CC(N5CCN(CCO)CC5)C4=O)cc3)sc2c1 (stereo not drawn)	10%	8.5µM*	-3%	18%	?	11%
CCOC(=O)c1sc(Nc2ccc(Br)cc2)nc1C	17%	19µM*	·	·	8%	16%
O=C(O)C/C(=C\c1cc2c(cc1Br)OCO2)c1nc2ccccc2s1	-6%	-6%	·	·	0%	-2%
Cc1ccsc1CN(C(=O)COc1ccc(Br)cc1)C1CCS(=O)(=O)C1 (stereo not drawn)	·	0%	·	8%	·	·
Cc1ccc(NC(=O)Nc2ncnc3nc[nH]c23)cc1	2.8µM*	12µM*	·	·	?	3.5µM*
Cc1nc2sccn2c(=O)c1S(=O)(=O)NCC1CCN(Cc2ccccc2Cl)CC1	-2%	3%	·	·	-1%	-1%
CC(C)(C)c1ccc(S(=O)(=O)N2CCC(Oc3ccc(-n4cnnn4)cc3)CC2)cc1	·	2%	·	4%	·	·
CCC(C)NC(=O)Cn1c(COc2ccc(Cl)cc2Cl)nc2ccccc21 (stereo not drawn)	?	6µM*	-2%	22µM*	?	24%
CCCC(=O)N/N=C1\CS(=O)(=O)N(C)c2ccsc21	0%	0%	4%	-13%	1%	7%
C=CCSc1cc(C)nc2c(-c3ccccc3)cnn12	3.5µM*	3.4µM*	·	·	?	21%
O=C(CN(c1ccc(F)cc1)S(=O)(=O)c1ccccc1)NCCSC1CCCCC1	3%	3%	3%	-28%	-8%	0%
CCCOc1ccc2cc(-c3ccccn3)c(=O)oc2c1	0.45µM*	0.24µM*	13µM*	0.79µM*	?	?
O=C(NCc1ccccc1Cl)c1ccc2c(c1)N(Cc1ccccc1)C(=O)CS2	·	-1%	·	·	·	·
c1ccc2c(c1)CCN(c1nc3cc4c(cc3s1)OCO4)C2	1.3µM*	1.3µM*	?	2.2µM*	0.46µM*	1.6µM*
CN(C)c1ccc(C(=O)Nc2ccc(CN3CCS(=O)(=O)CC3)cc2)cc1	28%	13µM*	·	·	8%	23%
O=C(NC(=S)Nc1cc(Cl)ccc1N1CCOCC1)c1ccc(-c2cccc(Cl)c2)o1	-11%	0%	4%	1%	3%	-7%
COc1ccc(Cl)cc1S(=O)(=O)NCc1ccc2c(c1)CCN2C(=O)c1cccc(C)c1	·	3%	·	·	·	·
Cn1ccnc1SCC(=O)c1ccc2ccccc2c1	1µM*	8.5µM*	-7%	?	?	2.2µM*
COc1ccc(OC(=O)NCCc2ccccc2)cc1	3.5µM*	15µM*	·	·	?	4µM*
Cc1nc(C#N)c(N/N=C/c2c(F)cccc2Cl)o1	19%	24µM*	-1%	?	5%	10%
COc1ccc(NC(=O)c2sc3nc4c(cc3c2N)CCCCCC4)cc1OC	·	-2%	·	1%	·	·
